The values below come from PubChem BioAssay (NCATS).

Results filed as inconclusive are left out. A call without a number means that no potency is given here. Calls of active or inactive are those of the source. Calls follow the shape of the dose curve; as a rule, active = well fitted curve in the direction sought with a large enough effect; inconclusive = small, poorly fitted or top-dose-only effect, or another doubt; inactive = no such curve, though single readings can be large; an effect the other way counts as inactive or inconclusive.

The subject of one test is Nanoluciferase (engineered Oplophorus gracilirostris luciferase). The test is described as follows: Primary Nanoluciferase (NLuc) qHTS assay for identification of artifact compounds. (AID 1845222).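 Also: NLuc secreted into diluted conditioned medium of S16 cells.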 The conditions noted are these: NLuc-conditioned medium, Nano-Glo luminescence, 5 min; series mostly up to 54.1 µM. In a few lines: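 Using secreted nanoluciferase in S16 culture medium (0.22 um filtered, 1:55 dilution), compounds were preincubated 15 min at RT. Signal was generated with Nano-Glo reagent (1:100) over 5 min.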
As to `C=CC(C)(CC/C=C(\C)C(=O)OC)OC1OC(COC(=O)CC(C)(O)CC(=O)O)C(OC2OC(CO)C(O)C(O)C2O)C(O)C1O` (stereo unspecified), the Potency result was “inactive”.

As to `O=C(NCc1cccc(O)c1)Nc1nc(-c2ccncc2)cs1`, the Potency result was “inactive”. Still for that read-out and setting: in the case of `C[C@@H]1CC[C@]2(C(=O)O[C@@H]3O[C@H](CO)[C@@H](O)[C@H](O)[C@H]3O)CC[C@]3(C)C(=CCC4[C@@]5(C)C[C@@H](O)[C@H](O)[C@](C)(C(=O)O)C5CC[C@]43C)[C@@H]2[C@]1(C)O` (stereo partly specified) it was “inactive”; in that of `COC(=O)CC(O)CC(O)/C=C/c1c(C)ccc2c1C(O)CC(C)C2` (stereo unspecified), “inactive”; in that of `O=C1OCc2cc3cccc(O[C@@H]4O[C@H](CO)[C@@H](O)[C@H](O)[C@H]4O)c3c(O)c21`, “inactive”. Still for that read-out and setting: the value for `C=C1C[C@@]23CCC4[C@@](C)(CCC[C@@]4(C)C(=O)OC)C2CC[C@@H]1C3` (stereo partly specified) was “inactive”; that for `CC1(C)C2CC=C(COC3OC(COC4OCC(O)(CO)C4O)C(O)C(O)C3O)C1C2` (stereo unspecified) was “inactive”.

Test system in a further test: not listed separately
The test is described as follows: Primary redox qHTS assay for identification of artifact compounds. (AID 1845223). Particulars: Amplex Red/HRP redox cycling with DTT, fluorescence; series mostly up to 53.8 µM. In a few lines:
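Amplex Red (25 uM) and HRP (250 mU/mL) in HBSS, with compounds for 15 min, then 250 uM DTT for 30 min, room temperature, dark. Fluorescence 525/598 nm read; normalized to DMSO and 10 uM DA3003; Hill fit.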
Take `O=C(O)C(O[C@@H]1O[C@H](CO[C@@H]2O[C@H](CO)[C@@H](O)[C@H](O)[C@H]2O)[C@@H](O)[C@H](O)[C@H]1O)c1ccccc1` (stereo partly specified): the Potency result is “inactive”.

In the case of `O=C(CC(c1ccccc1)c1ccccc1)N1CCN(C(c2ccccc2)c2ccccc2)CC1`, the Potency result was “inactive”. The same measure, in the same setting: in the case of `CS(=O)(=O)N(CC(=O)NCC1CC1)c1cc(C(F)(F)F)ccc1Cl` it was “inactive”; in that of `CCOc1cc(C(=O)N2CCC(N3CCN(C)CC3)CC2)ccc1Nc1ncc2c(n1)N(C1CCCC1)c1ccccc1C(=O)N2C`, “inactive”. On the same count and under the same terms, the value for `Cc1cc(C(=O)Nc2cccc(C(=O)Nc3cccc(C(F)(F)F)c3)c2)on1` was “inactive”; that for `O=C(CCc1nnc2n(Cc3ccc(Cl)cc3)c(=O)c3ccccc3n12)NCCC1=CCCCC1` was “inactive”.

In the case of `CC(C)=CCC[C@](C)(O[C@@H]1O[C@H](CO)[C@@H](O)[C@H](O)[C@H]1O)[C@H]1CC[C@]2(C)[C@@H]1[C@H](O)CC1[C@@]3(C)CC[C@H](O)C(C)(C)C3[C@@H](O[C@@H]3O[C@H](CO)[C@@H](O)[C@H](O)[C@H]3O)C[C@]12C` (stereo partly specified), the Potency result is “inactive”. Still for that read-out and setting: in the case of `CC(C)(C)c1ccc(S(=O)(=O)NCc2ccc(C(=O)Nc3cccnc3)cc2)cc1` it was “inactive”. In the case of `C[C@@H]1C[C@H]2O[C@@H]2/C=C\C=C\C(=O)Cc2c(Cl)c(O)cc(O)c2C(=O)O1`, the redox activity (% of DA3003) was 4.19% [at 11.5 µM] (inactive).

`C=C1CC2C(C)(CCC(=O)O)C(C(C)(C)O)CCC2(C)C2C(=O)OC(C)(C(=O)OC)C(=O)C12C` (stereo unspecified): the Potency entry is “inactive”. As to `O=C(O)CC1CCC(c2ccc(-c3ccc4nc(C(=O)NCc5ccc(OC(F)(F)F)cc5)cn4c3)cc2)CC1` (stereo unspecified), the Potency result was “inactive”.

`O=C1NC(Cc2c[nH]c3ccccc23)C(=O)NC1Cc1cnc[nH]1` (stereo unspecified): the Potency result is “inactive”.

For `COc1ccc(Cl)c(Nc2nc3ccccc3nc2NS(=O)(=O)c2cccc(NC(=O)C(C)(C)N)c2)c1`, the Potency result was “inactive”. As for `CC(=O)O[C@@H]1C[C@H](O)[C@@]23CO[C@H](O)[C@]1(C)C2C[C@@H](O)[C@]1(C)C3C(=O)[C@H](OC(C)=O)[C@@]2(C)[C@H](c3ccoc3)C[C@H]3O[C@]321` (stereo partly specified), the Potency result was “inactive”. As for `COc1ccc(-c2ccc(-c3cn(C(=O)N4CCCCC4c4ccccc4)nn3)cc2)cc1` (stereo unspecified), the Potency result is “inactive”. As for `CC1=C(C(=O)O)/C(=C/CO[C@@H]2O[C@H](COC(=O)/C=C/c3ccc(O)cc3)[C@@H](O)[C@H](O)[C@H]2O)C(O)C1` (stereo partly specified), the Potency result is “inactive”.

On to `O=C(Nc1ccn[nH]1)c1c(F)cccc1F`, for which the Potency entry is “inactive”.

`CCOc1cc(C)c(Cl)cc1S(=O)(=O)n1cnc2ccccc21`: the Potency result was “inactive”.

Consider `C[C@@H]1C(=O)O[C@H]2C[C@]34[C@H]5C[C@@H](C(C)(C)C)[C@]36[C@@H](OC(=O)[C@H]6O)O[C@]4(C(=O)O5)[C@]21O`, for which the Potency entry is “inactive”. Take `COc1ccc([C@H]2CNC(=O)C2)cc1OC1CCCC1`: the Potency entry is “inactive”. Same read-out and setting: in the case of `CC(C)[C@@H]1C(=O)N(S(C)(=O)=O)[C@@H]2CCN(C(=O)/C=C/CN3CCCCC3)[C@H]21` it was “inactive”; in that of `CC1(C)CC[C@]2(C(=O)O[C@@H]3O[C@H](CO)[C@@H](O)[C@H](O)[C@H]3O)CC[C@]3(C)C(=CCC4[C@@]5(C)C[C@@H](O)[C@H](O)[C@](C)(C=O)C5CC[C@]43C)[C@@H]2[C@@H]1O` (stereo partly specified), “inactive”; in that of `O=C(Nc1c(-c2cccs2)nc2ccccn12)c1ccc(Cl)cc1`, “inactive”.

`CC1CC[C@]2(C(=O)O)CC[C@]3(C(=O)O)C(=CCC4[C@@]5(C)CC[C@H](O[C@@H]6O[C@H](CO)[C@@H](O)[C@H](O)[C@H]6O)C(C)(C)C5CC[C@]43C)C2C1C` (stereo partly specified): the Potency entry was “inactive”.
